From publication PMC4336329 (PLoS ONE, 2015)
Among all 310,000 compounds or so, about 14,000 (4.5%) showed an effect of 50% or more. The effect is printed as a negative number. The entries come from a sample that favours strong results as a whole.

Biological target: human ether-à-go-go-related gene (hERG) potassium channel (human, UniProt Q12809)
Test: primary screen, population patch clamp on CHO cells stably expressing hERG; higher = less effect of the substance
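Note: peak tail current of the secondary pulse compared with the same well before compound.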

human ether-à-go-go-related gene (hERG) potassium channel, sequence (Q12809 whole entry, looked up): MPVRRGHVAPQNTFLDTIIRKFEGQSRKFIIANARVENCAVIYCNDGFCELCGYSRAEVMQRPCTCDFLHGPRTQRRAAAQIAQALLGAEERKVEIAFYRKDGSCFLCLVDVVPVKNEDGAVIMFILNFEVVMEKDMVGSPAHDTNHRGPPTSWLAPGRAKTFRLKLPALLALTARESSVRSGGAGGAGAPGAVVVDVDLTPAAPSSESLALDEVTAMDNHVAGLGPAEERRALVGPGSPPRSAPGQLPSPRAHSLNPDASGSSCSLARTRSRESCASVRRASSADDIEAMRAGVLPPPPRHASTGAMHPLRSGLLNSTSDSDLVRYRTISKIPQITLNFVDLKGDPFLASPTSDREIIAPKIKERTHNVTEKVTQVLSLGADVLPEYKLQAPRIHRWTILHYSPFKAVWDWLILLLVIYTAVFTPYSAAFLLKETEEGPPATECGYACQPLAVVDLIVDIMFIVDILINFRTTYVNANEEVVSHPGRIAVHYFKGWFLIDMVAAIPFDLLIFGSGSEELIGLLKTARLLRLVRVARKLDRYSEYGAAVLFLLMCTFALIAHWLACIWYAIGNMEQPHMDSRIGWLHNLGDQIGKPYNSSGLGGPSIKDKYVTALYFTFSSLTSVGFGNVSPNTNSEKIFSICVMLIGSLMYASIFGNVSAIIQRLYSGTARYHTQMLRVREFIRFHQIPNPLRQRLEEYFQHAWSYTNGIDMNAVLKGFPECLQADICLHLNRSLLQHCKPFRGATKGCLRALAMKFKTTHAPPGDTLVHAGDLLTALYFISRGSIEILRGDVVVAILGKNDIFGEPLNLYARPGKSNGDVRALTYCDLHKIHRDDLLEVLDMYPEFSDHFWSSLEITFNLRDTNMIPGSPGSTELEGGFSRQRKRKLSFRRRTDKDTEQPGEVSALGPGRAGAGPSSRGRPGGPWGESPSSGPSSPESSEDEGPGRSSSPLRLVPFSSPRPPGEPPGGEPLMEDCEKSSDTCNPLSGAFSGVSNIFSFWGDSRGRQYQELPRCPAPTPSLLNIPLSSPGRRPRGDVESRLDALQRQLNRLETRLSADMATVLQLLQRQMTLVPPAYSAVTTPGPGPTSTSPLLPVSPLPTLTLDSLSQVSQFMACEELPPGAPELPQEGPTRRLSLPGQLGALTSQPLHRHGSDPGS

Row | SMILES | hERG current change (%, negative = inhibition) at 10uM
1 | Cc1ccccc1NC(=O)C1CCN(C(=O)N2CCOc3ccccc32)CC1 | -8.57%
2 | O=C(CN1CCCCCC1)NN(Cc1ccccc1)c1ccccc1.O=C(O)C(=O)O | -72.3%
3 | O=C(COC(=O)c1ccccc1SCC(=O)N1CCCC1)NC1CCCCC1 | -5.12%
4 | CC1(C)CC(CC(=O)O)(c2ccc(F)cc2)CCO1 (centres unmarked) | 3.33%
5 | COc1ccc(-c2nc3cc(C)ccn3c2NCc2ccc3c(c2)OCO3)cc1 | -67.5%
6 | O=C(Nc1ccccc1Sc1ccccc1)c1ccc(F)cc1 | -7.65%
7 | Cn1c(=O)c2c(nc(CN3CCOCC3)n2CCN2CCOCC2)n(C)c1=O | 3.09%
8 | Cc1ccc(C(=O)N/C(=C\c2ccc(C(C)C)cc2)C(=O)NCCCN2CCOCC2)cc1 | -72.3%
9 | CCCN(Cc1nnc(-c2ccccc2Cl)o1)C(=O)c1ccc(C)c(S(=O)(=O)N2CCOCC2)c1 | -55.8%
10 | Cc1cccc(NC(=O)CN2CCN(C(=O)C3CCC3)CC2)c1C | -31.4%
11 | Cc1cc(OCC(=O)N[C@H](C(=O)O)c2ccccc2)c2c3c(c(=O)oc2c1)CCC3 | 12.1%
12 | CC(C)Cc1nc(S(=O)(=O)c2ccc(Cl)cc2)c(N2CCOCC2)o1 | -6.14%
13 | O=C(CN1CCOCC1)Nc1ccccc1-c1ccccc1 | 4.15%
14 | COCCNC(=O)c1cccc(OC2CCN(Cc3ccc(OC(F)F)cc3)CC2)c1 | -73.5%
15 | Cc1ccccc1Cn1c(=O)n(CCCC(=O)NCc2ccco2)c(=O)c2ccccc21 | -15.5%
16 | O=C(CSc1nnc(CNc2ccc(F)cc2)o1)N1CCN(C(=O)c2ccco2)CC1 | -50.8%
17 | CCCCOC(=O)Nc1cccc(Cl)c1C | -15.6%
18 | O=C(c1ccccc1)N1CCN(c2ccccc2F)CC1 | 10.1%
19 | CCCCN(CCCNC(=O)C1CCN(C(=O)c2cc3sccc3n2C)CC1)Cc1ccccc1 | -60.8%
20 | CC(C)CN(C(=O)COC(=O)c1ccc2c(c1)NC(=O)CS2)C1CCS(=O)(=O)C1 (centres unmarked) | 13.1%
21 | O=[N+]([O-])c1ccc(OCCn2cnc3ccccc32)cc1 | -68.1%
22 | Cc1ccc(Nc2nc(N)nc(CN3CCN(Cc4ccc5c(c4)OCO5)CC3)n2)c(C)c1 | -76.9%
23 | O=C1C2CCCN2C(c2ccc(Cl)c(Cl)c2)N1c1ccccn1 (centres unmarked) | -10%

Row | SMILES | hERG current change (%, negative = inhibition) at 10uM
24 | CCCn1c(=O)n(C)c(=O)c2c(SCC(=O)NC34CC5CC(CC(C5)C3)C4)nc(CC(C)C)nc21 | 8.5%
25 | COc1ccc(N2C3=[N+](CC2(C)O)c2ccccc2CC3)cc1.[Br-] (centres unmarked) | -44.3%
26 | O=C(c1ccc([N+](=O)[O-])s1)N1CCN(c2ccccn2)CC1 | -20.4%
27 | COC(=O)Cn1c(=NC(=O)c2nc3ccccc3s2)sc2cc(S(C)(=O)=O)ccc21 | -65.2%
28 | COc1ccccc1N1CCN(C(=O)c2cc(=O)c3ccc(C)cc3o2)CC1 | -20.7%
29 | COC(=O)c1ccc(-n2cncn2)c([N+](=O)[O-])c1 | 12%
30 | CCOC(=O)c1ccc(NS(=O)(=O)c2c(C)nc3sccn3c2=O)cc1 | 1.63%
31 | Cc1ccc(S(=O)(=O)NCCC(=O)N2CCN(Cc3ccccc3)CC2)cc1 | 11%
32 | COc1cccc(C(=O)O/N=C(\N)c2ccccn2)c1 | -2.49%
33 | CC1CCOC2(O1)C(=O)Nc1ccccc12 (centres unmarked) | 16.1%
34 | COc1ccc(C(CCN(Cc2ccc(OC)c(OC)c2)C(C)=O)c2ccccc2)cc1 (centres unmarked) | -33.9%
35 | COc1cccc(NC(=O)[C@H](Cc2ccccc2)NC(=O)[C@@H]2Cc3ccccc3CN2)c1 | -2.99%
36 | CCN(CC)c1ccc(/C=N/Nc2nc(C)cc(C)n2)c(O)c1 | -7.99%
37 | CC1CCN(C(=S)c2cn(Cc3ccc(F)cc3)c3ccccc23)CC1 | -1.82%
38 | O=C(Cn1cnc([N+](=O)[O-])n1)NC1CC1 | 7.02%
39 | CCc1nnc(NC(=O)CSc2nnc(-c3ccco3)n2CCOC)s1 | 9.29%
40 | COc1ccc(NC(=O)CN2CCN(c3ccccc3Cl)CC2)cc1 | -61.4%
41 | CN(C)C(=O)c1ccc2c3c(cccc13)CC2 | 24.6%
42 | O=C(CSc1nc2ccccc2c(=O)n1CCCC(=O)N1CCCC1)NCc1ccco1 | -62.4%
43 | Cc1ccc(C)c(S(=O)(=O)N2CCN(C(=O)c3ccc(N4CCCC4)c([N+](=O)[O-])c3)CC2)c1 | -9.46%
44 | CC(C)=CCN1CCN(Cc2ccc(C)s2)CC1CCO (centres unmarked) | -16.1%
45 | COc1ccc(CC(=O)N2CCc3cc(OC)c(OC)cc3C2C)c(OC)c1 (centres unmarked) | -6.22%
46 | Cc1c(C(O)CN2CCC(C(N)=O)CC2)c2ccccc2n1C (centres unmarked) | -3.73%

Row | SMILES | hERG current change (%, negative = inhibition) at 10uM
47 | O=c1cc2c(nn1Cc1ccc(F)cc1)-c1ccccc1CC2 | -61.3%
48 | Cl.O=C(O)CCNc1nc(-c2ccccc2)nc2ccccc12 | 2.17%
49 | Cc1ccccc1NC(=O)c1ccc(S(=O)(=O)C(F)F)cc1 | -27.6%
50 | O=C(CCC1CCN(C(=O)c2cncs2)CC1)Nc1ccccc1 | -4.83%
51 | COc1ccc(N2CC(C(=O)N/N=C/c3cc([N+](=O)[O-])ccc3O)CC2=O)cc1 (centres unmarked) | -8.45%
52 | CCN(CC1CCCN(CCc2cccc(OC)c2)C1)C(=O)c1ccoc1 (centres unmarked) | -70.7%
53 | Cc1ccc(OCC(=O)N2CCN(C(=O)Cc3ccccc3)CC2)cc1 | -38.4%
54 | COc1ccc(N2CSC3=C(C#N)C(c4ccc(OC)c(OC)c4)CC(=O)N3C2)c(OC)c1 (centres unmarked) | -47.5%
55 | CC(=O)Oc1ccc(/C=C2/SC(=S)N(Cc3ccccc3)C2=O)cc1 | 10.2%
56 | CC1(C)CC(=O)C2=C(C1)N(Cc1ccc(F)cc1)C(=O)C2(NC(=O)c1cccnc1)C(F)(F)F (centres unmarked) | -5.55%
57 | CCOC(=O)N/N=C(/C)c1ccc([N+](=O)[O-])o1 | -25.4%
58 | Cc1ccc(C(=O)N(CN2CCCC2=O)c2ccccc2)cc1 | -1.3%
59 | CCOC(=O)Cn1cc(C#N)c2ccccc21 | 15.1%
60 | O=C1C=C(c2cc3ccccc3s2)C[C@@H](c2ccc(F)cc2)C1 | 5.01%
61 | O=C(CN1CC[n+]2c(-c3cccs3)csc21)c1ccc(Br)cc1.[Br-] | -45.9%
62 | COc1ccc(CN2CCN(Cc3cccc(OC)c3)C(CCO)C2)cc1 (centres unmarked) | -45.8%
63 | Cc1ccc(S(=O)(=O)N2CCCc3ccccc32)cc1C | 0.165%
64 | c1ccc(-n2cc(CN3CCCC3)c(-c3ccc4c(c3)OCO4)n2)cc1 | -73%
65 | Cc1cc(OCC(=O)NCc2ccccn2)c2c(C)cc(=O)oc2c1 | -7.15%
66 | Cc1ccc(S(=O)(=O)N(CC(=O)N2CCCC2)C2CCCCC2)cc1 | -37.7%
67 | CC(C)(C)c1ccc(C(=O)N2CCN(S(=O)(=O)c3ccc(Br)s3)CC2)cc1 | 1.21%
68 | COc1ccc(-n2c(-c3ccc(Cl)cc3)c[n+]3c2CCCCC3)cc1.[Br-] | -29.8%
69 | COC(=O)C1=C(C)N(Cc2ccccc2)C(=NCC(C)C)N[C@H]1c1ccccc1 | -55.9%

Row | SMILES | hERG current change (%, negative = inhibition) at 10uM
70 | Cc1nc(SCC(=O)Nc2ccc(C)c(F)c2)c2oc3ccccc3c2n1 | 4.4%
71 | Cn1c(C(=O)NCCCN2CCN(c3cccc(Cl)c3)CC2)cc2c(=O)n(C)c3ccccc3c21 | 9.13%
72 | NC(=O)COC(=O)c1ccccc1SCC(=O)NC1CCCCCCC1 | 12%
73 | Cc1ccc(C)n1-c1ccc(N2CCOCC2)nc1 | -1.52%
74 | CCOC(=O)c1c(N)n(Cc2ccccc2)c2nc3ccccc3nc12 | -29.6%
75 | O=S(=O)(c1ccc(Br)cc1Cl)N1CC[NH+](CCO)CC1.[Cl-] | 3.35%
76 | O=C(NCC1CCCCC1)C1(CC2CC(c3ccc(Cl)cc3)=NO2)CCNCC1 (centres unmarked) | -71.6%
77 | CCOc1ccc2oc(C(=O)OCC(=O)NC3CCCC3)c(C)c2c1 | 11.1%
78 | CCOc1ccc(C(=O)CN2CCN(S(=O)(=O)c3ccc(Cl)cc3)CC2)cc1 | -40.2%
79 | CC1(C)SC(=S)N(/N=C/c2cccnc2)C1N(O)C(=O)Nc1ccccc1 (centres unmarked) | -5.91%
80 | CC1CCCCN1CCCNC(=O)C1CCN(c2nc3ccccc3o2)CC1 (centres unmarked) | -1.61%
81 | OC(CN1CCC(Cc2ccccc2)CC1)c1ccccc1 (centres unmarked) | -52.9%
82 | CC(=O)Nc1cccc(NC(=O)COc2ccc3c(c2)OCO3)c1 | 4.48%
83 | COc1ccc(N2C(=O)CC(N3CCN(S(=O)(=O)c4cc(C)ccc4C)CC3)C2=O)cc1 (centres unmarked) | -6.8%
84 | CCCN1C2CCCC1CC(NC(=O)c1cccc([N+](=O)[O-])c1)C2 (centres unmarked) | -36.8%
85 | CCOC(=O)C1CCCN(C(=O)c2ccc3c(c2)NC(=O)C(N2CCOCC2)S3)C1 (centres unmarked) | 19.7%
86 | COc1cc(OC)c2c(C)cc(=O)oc2c1C(CCN1CCOCC1)c1ccc(N(C)C)cc1 (centres unmarked) | -28.5%
87 | Cc1cc2c(cc1S(=O)(=O)Nc1ccc(OC(F)(F)F)cc1)OCC(=O)N2 | -42.5%
88 | Cc1ccc(C)c(SCC(=O)Nc2ccc(C)c(S(=O)(=O)N3CCOCC3)c2)c1 | -13.4%
89 | O=C(Nc1ccnn1C1CCN(Cc2ccc(OC(F)F)cc2)CC1)C1CCCC1 | -75.3%
